Here are results for 40 molecules from PubChem BioAssay (EPA / NIEHS).

Structures are written as SMILES. The source made the active and inactive calls. How the source made its calls: active means hit-call score of the fitted dose curve at least 0.9, where 1 is the maximum; inactive means score below 0.9.

Read-out in the test: Bcl-2 (BAX) gene, BAX (gene 581)
The experiment in a line: LTEA_HepaRG_BAX: Life Technologies and Expression Analysis (LTEA) Assay for Bcl-2 (BAX) gene using HepaRG (AID 2283470). The settings on record: mRNA level, 48 h; actives raise or lower the signal. How it is done:
LTEA_HepaRG is a cell based, multiplexed-readout assay that uses HepaRG, a human liver cell line, with measurements taken at 48 hours after chemical dosing on a 96-well plate.LTEA_HepaRG_BAX is one of 102 assay component(s) measured in the LTEA HepaRG cell culture assay. It is a marker of Cell proliferation, survival, death.Data from the assay component LTEA_HepaRG_BAX was analyzed into 1 endpoint. This assay endpoint, LTEA_HepaRG_BAX, was analyzed with bidirectional fitting relative to DMSO as the negative control and baseline of activity. Using a type of inducible reporter, measures of mRNA induction for gain or loss-of-signal activity can be used to understand regulation of transcription factor activity. To generalize the intended target to other relatable targets, this assay endpoint is annotated to the cell cycle intended target family, where the subfamily is Cell proliferation, survival, death.
A total of 1060 chemcials from the ToxCast library were tested in eight-point concentration-response experiments. Cell culture and cytotoxicity assays were conducted at Thermo Fisher Scientific's Custom Services facility (Madison, WI). A single lot of human HepaRG cells (Thermo Fisher Scientific, Frederick, MD) was used for the cell culture experiments. 96-well format collagen type I coated plates of human HepaRG cells were prepared using established methods. Briefly, cryopreserved HepaRG cells were thawed, plated at a density of approximately 100,000 cells/well in HepaRG Thaw, Plate, and General Purpose media (HPRG770, Thermo Fisher Scientific), and incubated for 48 hours. 0.5% DMSO was selected as vehicle control to balance the requisite need of DMSO in HepaRG cultures to maintain differentiation (for example, baseline metabolism, proportions of hepatocytes vs. cholangiocytes), while enabling further hepatic receptor pathway activation (for example, PXR and CAR) in response to chemical exposure. 48 hours after plating, the culture medium was replaced with HepaRG Serum-Free Incudtion Media. Cells were exposed to each test chemical in duplicate and maintained in CO2 incubators for another 48 hours. Chemical plates were thawed to room temperature and 200x concentrations of treatment groups were prepared. 8-point conentration-reponse curves were made with the highest exposure at 100 uM, followed by half-log dilutions, all in 0.5% DMSO. Each test plate contained variouse controls, induction positive controls (1mM phenobarbital), cytotoxicity positive controls ([…] aflatoxin B1), vehicle controls (0.5% DMSO), and total lysis controls (0.5% DMSO). Cell morphology images were taken using an Essen IncuCyte FLR automated microscope, with six 96-well plates imaged in about 24 minutes. Images were captured and exported and JPEG files. Spent culture media was transfered to black-well plates for the LDH assay, and remaining media was sorted at -80 C for later use. Cells were treated with RLT buffer and frozen until shipped for gene expression analysis. Total RNA was isolated from the cell suspension in 75 uL of Buffer RLT (Qiagen, Germantown, MD 20874) by Quintiles/Expression Analysis (Durham, NC) using a custom isolation procedure. Total RNA from each plate well was transferred to a preamplification plate. Fluidigm's 96.96 Dynamic ArrayTM (Fluidigm, Amsterdam, the Netherlands) technology was used for gene expression analyses by quantitative reverse transcription polymerase chain reaction (qRT-PCR, performed by Quintiles/Expression Analysis, Durham, NC)89. Standard TaqManTM Assays (Applied Biosystems/ThermoFisher Scientific, Foster City, CA) were used to assess the expression of 93 genes selected based on their selectivity and sensitivity to important hepatic receptors known to be modulated by environmental chemicals; importance in human hepatocyte functionality; and hepatotoxicity. […]
`CCOCCOCCOCCO`: the call was inactive.
On to `C1=CCCC=CCCC=CCC1`, for which the outcome was inactive.
On the same count and under the same terms, as for `CC/C(=C\C(=N/O)C(N)=O)C(C)[N+](=O)[O-]` (stereo not given), the entry is “inactive”.
Consider `CCOc1cccc(-n2cc(C(=O)N3CCN(c4cc(C(=O)O)c5ccccc5c4)CC3)nc2-c2ccc(C)cc2)c1`, for which the half-maximal activity concentration (AC50) is 12.5 µM (active).
On to `O=C(O)CCN(C1(C(=O)NO)CCCC1)S(=O)(=O)c1ccc(Oc2ccc(F)cc2)cc1`, for which the molecule was classed as inactive.
Still for that read-out and setting: the result for `Nc1nc2ncc(CNc3ccc(C(=O)N[C@@H](CCC(=O)O)C(=O)O)cc3)nc2c(=O)[nH]1` reads “inactive”.
For `Fc1ccccc1[C@@H](F)COC1CCC(Nc2ncnc3[nH]ncc23)CC1` (stereo not given in full), the concentration at half-maximal activity (AC50) is 50 µM (active).
Regarding `O=C(CCCCCCCCc1cccnc1)N1CCC(C=C(c2ccccc2)c2ccccc2)CC1`, the half-maximal activity concentration (AC50) was 30.9 µM (active).
On to `O=C1OC(=O)C2C3C=CC(C3)C12` (stereo not given), for which the call was inactive.
On the same count and under the same terms, as for `CCCCCCc1ccc(O)cc1O`, the entry is “inactive”; as for `O=C1CCC(N2C(=O)c3ccccc3C2=O)C(=O)N1` (stereo not given), “inactive”.
With `O=C(O)c1cccc(N(Cc2cccnc2)c2ccc(OC(F)F)c(OC(F)F)c2)c1`, the call was inactive.
Take `CCCC(=O)OCC`: the molecule was called inactive.
Same read-out and setting: as for `O=C(OC[C@H]1O[C@@H](OC(=O)c2cc(O)c(O)c(OC(=O)c3cc(O)c(O)c(O)c3)c2)[C@H](OC(=O)c2cc(O)c(O)c(OC(=O)c3cc(O)c(O)c(O)c3)c2)[C@@H](OC(=O)c2cc(O)c(O)c(OC(=O)c3cc(O)c(O)c(O)c3)c2)[C@@H]1OC(=O)c1cc(O)c(O)c(OC(=O)c2cc(O)c(O)c(O)c2)c1)c1cc(O)c(O)c(OC(=O)c2cc(O)c(O)c(O)c2)c1`, the entry is “inactive”; as for `CC(C)CCCCCCOC(=O)c1ccc(C(=O)OCCCCCCC(C)C)c(C(=O)OCCCCCCC(C)C)c1`, “inactive”.
Regarding `Cc1c(-c2cccnc2)c2ccccc2n1CCCCC(=O)O`, the call was inactive.
`Cn1c(=O)c2c(ncn2C)n(C)c1=O`: the outcome was inactive.
Still for that read-out and setting: the result for `C[C@](N)(Cc1ccc(O)c(O)c1)C(=O)O` reads “inactive”.
With `Oc1ccc2c(c1)-c1ccccc1C2`, the result was inactive.
Take `COc1ccc(/C=C/S(=O)(=O)NC(=O)c2ccc(C)cc2Cl)cc1`: the molecule was classed as inactive.
In the case of `Cc1[nH]cnc1C[C@H]1CCc2c(C)c3ccccc3n2C1=O`, the half-maximal activity concentration (AC50) was 28 µM (active).
For the molecule `CC1(C)C(=O)N(Br)C(=O)N1Br`, the result was inactive.
For `C=CC(=C)CCC=C(C)C`, the result was inactive.
Still for that read-out and setting: the result for `O=C1CCCCCN1` reads “inactive”.
For the molecule `Nc1cccc(N)c1`, the molecule was classed as inactive.
On to `C=CCCCCCCCCC(=O)O`, for which the molecule was classed as inactive.
Take `CN(C)c1ccc(Cc2ccc(N(C)C)cc2)cc1`: the result was inactive.
On the same count and under the same terms, as for `O=C(NS(=O)(=O)/C=C/c1ccccc1)c1ccc(F)cc1Cl`, the entry is “inactive”.
On to `COc1ccc2sc(C(=O)Nc3nnn[nH]3)c(OC(C)C)c2c1`, for which the AC50 was 50 µM (active).
As to `O=c1n(CC2CO2)c(=O)n(CC2CO2)c(=O)n1CC1CO1` (stereo not given), the AC50 is 83.4 µM (active).
For `CC(=O)c1ccc2c(c1)[C@H](NC(=O)c1ccc(F)cc1)[C@@H](O)C(C)(C)O2`, the outcome was inactive.
Consider `CCNc1ccccc1`, for which the call was inactive.
Consider `CC[C@H]1CC[C@H](NCc2cc3c(cc2OC)[C@H]2C[C@H]2C(=O)N3C)[C@H](c2ccccc2)N1`, for which the outcome was inactive.
Turning to `O=c1[nH]c2ccc(S(=O)CCN3CCC(Cc4ccc(F)cc4)CC3)cc2o1` (stereo not given), the call was inactive.
The same measure, in the same setting: the result for `Cc1ccc(N)cc1O` reads “inactive”; that for `CCC(C)(C)C(=O)O[C@H]1C[C@@H](C)C=C2C=C[C@H](C)[C@H](CC[C@@H]3C[C@@H](O)CC(=O)O3)[C@H]21`, “inactive”.
The same measure, in the same setting: the result for `CNCc1ccc(NC(=O)c2c[nH]c3c2C(=O)CCC3)cc1` reads “inactive”.
As for `CC(C)(O)c1coc(S(=O)(=O)NC(=O)Nc2c3c(cc4c2CCC4)CCC3)c1`, the molecule was called inactive.
Consider `CC(C)CCO`, for which the molecule was called inactive.
In the case of `CC(C)=CCCC(C)CCO` (stereo not given), the result was inactive.
